40 molecules from PubChem BioAssay can be followed below.

For some of these results: Results with a measured potency or affinity are listed apart. Activity calls are given as the source filed them. Unless noted, no rule for the calls is given here.

Plasmodium falciparum protein kinase 6 (PK6, PF3D7_1337100), sequence (Q8IDW1 1-305): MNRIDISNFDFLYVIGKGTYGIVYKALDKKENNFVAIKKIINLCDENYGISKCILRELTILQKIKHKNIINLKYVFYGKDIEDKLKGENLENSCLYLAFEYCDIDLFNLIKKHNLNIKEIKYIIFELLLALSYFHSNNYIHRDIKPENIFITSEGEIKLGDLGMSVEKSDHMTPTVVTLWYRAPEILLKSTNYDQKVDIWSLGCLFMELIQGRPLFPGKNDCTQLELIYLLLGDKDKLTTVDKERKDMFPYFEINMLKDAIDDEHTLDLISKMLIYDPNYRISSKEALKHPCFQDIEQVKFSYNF

System in the first assay: not listed separately
The experiment in a line: inhibition of 3D7 malaria parasite growth – strain 3D7 (AID 2306).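 Also: 0% = DMSO wells and 100% = chloroquine plus artemisinin control wells.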 The note with it: P. falciparum 3D7 erythrocytic growth, LDH absorbance, 72 h; at 2 µM; hits give high values.
In the case of `O=C(Nc1cccc(-c2ccc(-c3nc4ccccc4[nH]3)cc2)c1)c1cccnc1`, the growth inhibition is 100% (active).
Take `Cc1ccccc1C1CCN(C2CCC(NC(=O)c3cc(-c4ccc(Cl)cc4)cs3)CC2)CC1` (stereo not given): the growth inhibition was 101% (active).
Same read-out and setting: then `CC(=O)Nc1nnc(SCc2c(C)cc(C(C)(C)C)cc2C)s1`, with 98% (active); and `Nc1ccc(-c2ccc(NC(=O)Nc3ccccc3)cc2)cn1`, with 91% (active); and `COc1cccc2c(NCCNc3ccnc4c(OC)cccc34)ccnc12`, with 93% (active).

The target in a further assay is Calcium-dependent protein kinase 1 (Plasmodium falciparum (isolate 3D7)) (UniProt P62344). The experiment in a line: PfCDPK1 kinase inhibitors, biochemical, TCAMS library (AID 1159585; cut-off not given, nearly all actives have IC50 up to about 0.98 µM;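 also: inhibitors leave more ATP so luminescence rises with inhibition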). The note with it: recombinant PfCDPK1, Kinase-Glo ATP depletion luminescence. In general terms: Kinase-Glo reads ATP consumption through a luciferase reaction.
Calcium-dependent protein kinase 1 (Plasmodium falciparum (isolate 3D7)), sequence (P62344 whole entry, looked up): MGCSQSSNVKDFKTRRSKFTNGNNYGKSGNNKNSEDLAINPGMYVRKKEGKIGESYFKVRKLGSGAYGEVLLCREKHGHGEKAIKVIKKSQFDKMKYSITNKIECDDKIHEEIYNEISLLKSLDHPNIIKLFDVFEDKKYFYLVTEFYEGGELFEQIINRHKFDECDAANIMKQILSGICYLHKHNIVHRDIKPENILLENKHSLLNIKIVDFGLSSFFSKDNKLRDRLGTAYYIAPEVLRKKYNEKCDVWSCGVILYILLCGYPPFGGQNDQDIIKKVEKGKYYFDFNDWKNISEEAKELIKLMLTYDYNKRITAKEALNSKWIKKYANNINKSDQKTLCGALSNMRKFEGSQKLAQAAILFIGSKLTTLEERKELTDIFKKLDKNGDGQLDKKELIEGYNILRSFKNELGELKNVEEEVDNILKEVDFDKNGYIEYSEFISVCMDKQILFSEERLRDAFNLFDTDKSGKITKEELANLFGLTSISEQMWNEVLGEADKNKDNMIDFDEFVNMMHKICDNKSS
Consider `CN1CCN(c2ccnc3cc4c(cc23)N(C(=O)Nc2ccc3c(c2)CCCC3=O)CC4)CC1`, for which the outcome was inactive.
As for `CCCCOC(=O)NCCCC[C@H](NC(=O)OC(C)(C)C)C(=O)N[C@H](C(=O)OC(c1ccccc1)c1ccccc1)[C@H]1O[C@@H](n2ccc(=O)[nH]c2=O)[C@@H]2OC(C)(C)O[C@@H]21`, the result was inactive.
The same measure, in the same setting: then `COCCNCc1ccc(-c2cccc(CNc3ccc(OC)cc3)c2)cc1`, with “inactive”; and `Cc1ccc(NC(=O)c2ccc3ncccc3c2)cc1OC1CCN(Cc2ccc(F)cc2)C1` (stereo not given), with “inactive”; and `Cc1ccc(CCC(C)NCC(O)c2cccc(Cl)c2)cc1` (stereo not given), with “inactive”.
Turning to `CCCNC(=O)Nc1cc2cc(-c3cccc(CN4CCCCC4)c3)ccc2n2c(C)nnc12`, the outcome was inactive.
For the molecule `CCC[C@@H]([C@@H](CC1CCCCC1)C(=O)N[C@@H](CCCCNS(C)(=O)=O)C(=O)Nc1nccs1)N(O)C=O`, the result was inactive.
On to `COc1cc(O)c2c(=O)c(OC)c(-c3cccc(Cl)c3OC3O[C@H](CO)[C@@H](O)[C@H](O)[C@H]3O)oc2c1OC` (stereo not given in full), for which the outcome was inactive.
On to `Nc1nc(N)c2cc(NC(=O)c3ccc(Cl)c(Cl)c3)ccc2n1`, for which the result was inactive.
Same read-out and setting: then `CN1CCN(CC2(Nc3nccc(NCCc4cn(C)c5ccccc45)n3)CCCCC2)CC1`, with “inactive”.
Same read-out and setting: the entry for `COc1cc(Cc2cnc(N)nc2N)cc(OCCCCCC(=O)O)c1OC` is “inactive”.
On to `Cc1cc(-c2cccc(CNCc3ccccc3)c2)ccc1S(=O)(=O)NCCN1CCCC1`, for which the outcome was inactive.
Same read-out and setting: the entry for `CC1CN(Cc2cccc(C#N)c2)CCN1c1ccc(NC(=O)c2cccs2)cc1` (stereo not given) is “inactive”; for `Cc1cc(N[C@@H](Cc2ccccc2)C(=O)NCc2cccc(F)c2)nc(NCCCOC(C)C)n1` it is “inactive”; for `O=C(Nc1ccccc1Oc1ccccc1)NC1CCN(c2ccnc3cc(Cl)ccc23)C1` (stereo not given) it is “inactive”.
Same read-out and setting: the entry for `CCCOc1ccc(CCCON2C(N)=NC(N)=NC2(C)C)cc1` is “inactive”.
For the molecule `CC(=O)NC(c1cccs1)c1cc(Cl)c2cccnc2c1O` (stereo not given), the result was inactive.
Still for that read-out and setting: the entry for `CC(Nc1ncc(-c2ccsc2)c(-c2nccs2)n1)c1ccc2c(c1)OCCO2` (stereo not given) is “inactive”.
`O=C(/C=C/c1ccc(Cl)c(Cl)c1)NCCCCCN1CCC(NC(=O)Nc2ccc(OC(F)F)cc2)CC1`: the outcome was inactive.
Same read-out and setting: then `O=C(Nc1ccc(OC2CCN(Cc3ccsc3)C2)c(Cl)c1)c1ccsc1` (stereo not given), with “inactive”; and `CCn1c(-c2nc(-c3ccc4c(c3)OCO4)cnc2N)nc2cnccc21`, with “inactive”.
With `Cc1cc(-c2ccc3c(c2)CCN(CCCOc2ccc4c(c2)CCN4C(=O)/C=C/c2ccccc2Cl)CC3)no1`, the outcome was inactive.
Same read-out and setting: the entry for `O=C(c1ccc(Cl)cc1)N1CCCC(C(=O)N(Cc2nnc(-c3ccccc3Cl)o2)C2CC2)C1` (stereo not given) is “inactive”.
Still for that read-out and setting: then `O=C(CNC(=O)c1ccc(O)cc1)Nc1cccc(-c2cccc(-c3nc4ccc(C(F)(F)F)cc4[nH]3)c2)c1`, with “inactive”; and `O=c1cc(N2CCNCC2)c(Cl)nn1Cc1ccc(NS(=O)(=O)c2ccc(Oc3ccccc3)cc2)cc1`, with “inactive”; and `Cc1ccc(O)cc1Nc1ccnc2ccc(-c3csc(CNCCN4CCOCC4)n3)cc12`, with “inactive”.
As to `CN(C)CCNc1ncnc2c1[nH]c1ccc(Cl)cc12`, the outcome was inactive.
In the case of `CCc1ccc(CN2CCC(NC(=O)c3ccc(-c4ccc(N(C)C)cc4)s3)CC2)cc1`, the result was inactive.
In the case of `Nc1ccc(Nc2ccnc3ccc(C(F)(F)F)cc23)cc1O`, the outcome was inactive.
Turning to `O=C(Nc1ccc(Oc2ccccc2)cc1)N1CCC(CCN2CCC(c3c[nH]c4ccccc34)CC2)CC1`, the outcome was inactive.
Consider `CN1CCC(NCc2ccc(-c3ccc(C(F)(F)F)cc3)cc2)CC1`, for which the outcome was inactive.
For the molecule `O=C(/C=C/c1ccc(Cl)c(Cl)c1)NCCCCCCN1CCCN(C(=O)Nc2ccc(C(F)(F)F)cc2)CC1`, the result was inactive.
With `COc1ccccc1NC(=O)NC1CCN(CCCCCNC(=O)/C=C/c2ccc(Cl)c(Cl)c2)CC1`, the result was inactive.
Regarding `Oc1cccc(Nc2nc(NCc3ccco3)c3ccccc3n2)c1`, the result was inactive.
Take `COCCNC(=O)c1ccc(OC2CCN(Cc3ccc(F)c(F)c3)CC2)c(Cl)c1`: the outcome was inactive.
Still for that read-out and setting: then `O=C(Nc1cccc(-c2ccc(-c3nc4ccccc4[nH]3)cc2)c1)c1cccnc1`, with “inactive”.
On the same count and under the same terms, the entry for `Cc1ccccc1C1CCN(C2CCC(NC(=O)c3cc(-c4ccc(Cl)cc4)cs3)CC2)CC1` (stereo not given) is “inactive”; for `CC(=O)Nc1nnc(SCc2c(C)cc(C(C)(C)C)cc2C)s1` it is “inactive”.
Same read-out and setting: then `Nc1ccc(-c2ccc(NC(=O)Nc3ccccc3)cc2)cn1`, with “inactive”.
Consider `COc1cccc2c(NCCNc3ccnc4c(OC)cccc34)ccnc12`, for which the outcome was inactive.

A further assay concerns the target Plasmodium falciparum protein kinase 6 (PK6, PF3D7_1337100) (UniProt Q8IDW1). The experiment in a line: PfPK6 kinase inhibitors, biochemical, TCAMS library (AID 1159586). The note with it: recombinant PfPK6, Kinase-Glo ATP depletion luminescence.
In the case of `CN1CCN(c2ccnc3cc4c(cc23)N(C(=O)Nc2ccc3c(c2)CCCC3=O)CC4)CC1`, the outcome was inactive.
Take `CCCCOC(=O)NCCCC[C@H](NC(=O)OC(C)(C)C)C(=O)N[C@H](C(=O)OC(c1ccccc1)c1ccccc1)[C@H]1O[C@@H](n2ccc(=O)[nH]c2=O)[C@@H]2OC(C)(C)O[C@@H]21`: the outcome was inactive.
On to `COCCNCc1ccc(-c2cccc(CNc3ccc(OC)cc3)c2)cc1`, for which the result was inactive.
With `Cc1ccc(NC(=O)c2ccc3ncccc3c2)cc1OC1CCN(Cc2ccc(F)cc2)C1` (stereo not given), the outcome was inactive.
The same measure, in the same setting: the entry for `Cc1ccc(CCC(C)NCC(O)c2cccc(Cl)c2)cc1` (stereo not given) is “inactive”; for `CCCNC(=O)Nc1cc2cc(-c3cccc(CN4CCCCC4)c3)ccc2n2c(C)nnc12` it is “inactive”; for `CCC[C@@H]([C@@H](CC1CCCCC1)C(=O)N[C@@H](CCCCNS(C)(=O)=O)C(=O)Nc1nccs1)N(O)C=O` it is “inactive”.
The same measure, in the same setting: the entry for `COc1cc(O)c2c(=O)c(OC)c(-c3cccc(Cl)c3OC3O[C@H](CO)[C@@H](O)[C@H](O)[C@H]3O)oc2c1OC` (stereo not given in full) is “inactive”; for `Nc1nc(N)c2cc(NC(=O)c3ccc(Cl)c(Cl)c3)ccc2n1` it is “inactive”.
Same read-out and setting: the entry for `CN1CCN(CC2(Nc3nccc(NCCc4cn(C)c5ccccc45)n3)CCCCC2)CC1` is “inactive”.
As to `COc1cc(Cc2cnc(N)nc2N)cc(OCCCCCC(=O)O)c1OC`, the result was inactive.
For the molecule `Cc1cc(-c2cccc(CNCc3ccccc3)c2)ccc1S(=O)(=O)NCCN1CCCC1`, the outcome was inactive.
For `CC1CN(Cc2cccc(C#N)c2)CCN1c1ccc(NC(=O)c2cccs2)cc1` (stereo not given), the result was inactive.
Still for that read-out and setting: then `Cc1cc(N[C@@H](Cc2ccccc2)C(=O)NCc2cccc(F)c2)nc(NCCCOC(C)C)n1`, with “inactive”; and `O=C(Nc1ccccc1Oc1ccccc1)NC1CCN(c2ccnc3cc(Cl)ccc23)C1` (stereo not given), with “inactive”; and `CCCOc1ccc(CCCON2C(N)=NC(N)=NC2(C)C)cc1`, with “inactive”.
On the same count and under the same terms, the entry for `CC(=O)NC(c1cccs1)c1cc(Cl)c2cccnc2c1O` (stereo not given) is “inactive”.
Still for that read-out and setting: then `CC(Nc1ncc(-c2ccsc2)c(-c2nccs2)n1)c1ccc2c(c1)OCCO2` (stereo not given), with “inactive”; and `O=C(/C=C/c1ccc(Cl)c(Cl)c1)NCCCCCN1CCC(NC(=O)Nc2ccc(OC(F)F)cc2)CC1`, with “inactive”; and `O=C(Nc1ccc(OC2CCN(Cc3ccsc3)C2)c(Cl)c1)c1ccsc1` (stereo not given), with “inactive”.
As for `CCn1c(-c2nc(-c3ccc4c(c3)OCO4)cnc2N)nc2cnccc21`, the result was inactive.
The same measure, in the same setting: then `Cc1cc(-c2ccc3c(c2)CCN(CCCOc2ccc4c(c2)CCN4C(=O)/C=C/c2ccccc2Cl)CC3)no1`, with “inactive”; and `O=C(c1ccc(Cl)cc1)N1CCCC(C(=O)N(Cc2nnc(-c3ccccc3Cl)o2)C2CC2)C1` (stereo not given), with “inactive”; and `O=C(CNC(=O)c1ccc(O)cc1)Nc1cccc(-c2cccc(-c3nc4ccc(C(F)(F)F)cc4[nH]3)c2)c1`, with “inactive”.
On the same count and under the same terms, then `O=c1cc(N2CCNCC2)c(Cl)nn1Cc1ccc(NS(=O)(=O)c2ccc(Oc3ccccc3)cc2)cc1`, with “inactive”.
As for `Cc1ccc(O)cc1Nc1ccnc2ccc(-c3csc(CNCCN4CCOCC4)n3)cc12`, the outcome was inactive.
The same measure, in the same setting: then `CN(C)CCNc1ncnc2c1[nH]c1ccc(Cl)cc12`, with “inactive”.
The same measure, in the same setting: the entry for `CCc1ccc(CN2CCC(NC(=O)c3ccc(-c4ccc(N(C)C)cc4)s3)CC2)cc1` is “inactive”; for `Nc1ccc(Nc2ccnc3ccc(C(F)(F)F)cc23)cc1O` it is “inactive”.
For `O=C(Nc1ccc(Oc2ccccc2)cc1)N1CCC(CCN2CCC(c3c[nH]c4ccccc34)CC2)CC1`, the result was inactive.
`CN1CCC(NCc2ccc(-c3ccc(C(F)(F)F)cc3)cc2)CC1`: the outcome was inactive.
With `O=C(/C=C/c1ccc(Cl)c(Cl)c1)NCCCCCCN1CCCN(C(=O)Nc2ccc(C(F)(F)F)cc2)CC1`, the outcome was inactive.
In the case of `COc1ccccc1NC(=O)NC1CCN(CCCCCNC(=O)/C=C/c2ccc(Cl)c(Cl)c2)CC1`, the result was inactive.
Turning to `Oc1cccc(Nc2nc(NCc3ccco3)c3ccccc3n2)c1`, the result was inactive.
For the molecule `COCCNC(=O)c1ccc(OC2CCN(Cc3ccc(F)c(F)c3)CC2)c(Cl)c1`, the result was inactive.
With `O=C(Nc1cccc(-c2ccc(-c3nc4ccccc4[nH]3)cc2)c1)c1cccnc1`, the result was inactive.
Still for that read-out and setting: then `Cc1ccccc1C1CCN(C2CCC(NC(=O)c3cc(-c4ccc(Cl)cc4)cs3)CC2)CC1` (stereo not given), with “inactive”; and `CC(=O)Nc1nnc(SCc2c(C)cc(C(C)(C)C)cc2C)s1`, with “inactive”.
Consider `Nc1ccc(-c2ccc(NC(=O)Nc3ccccc3)cc2)cn1`, for which the result was inactive.
For `COc1cccc2c(NCCNc3ccnc4c(OC)cccc34)ccnc12`, the outcome was inactive.
